Measurements as given in PubChem BioAssay (Tox21).
Records with an inconclusive call do not appear. Calls of active or inactive are those of the source. Unless noted, calls come from the whole dose curve; as a rule, active = well fitted curve in the direction sought with a large enough effect in the repeat runs; inconclusive = weak or mixed curves; inactive = no such curve, though single readings can be large; an effect the other way counts as inactive or inconclusive.

Tests used:
[1] = biological target: Thyrotropin receptor (Homo sapiens) (UniProt P16473); assay: qHTS assay to identify small molecule antagonists of the thyroid stimulating hormone receptor (TSHR) signaling pathway (AID 1259385; calls by dose curve; note: nearly all actives have a fitted effect of over 20% in size)
Sequence of Thyrotropin receptor (Homo sapiens) (P16473 whole entry, looked up): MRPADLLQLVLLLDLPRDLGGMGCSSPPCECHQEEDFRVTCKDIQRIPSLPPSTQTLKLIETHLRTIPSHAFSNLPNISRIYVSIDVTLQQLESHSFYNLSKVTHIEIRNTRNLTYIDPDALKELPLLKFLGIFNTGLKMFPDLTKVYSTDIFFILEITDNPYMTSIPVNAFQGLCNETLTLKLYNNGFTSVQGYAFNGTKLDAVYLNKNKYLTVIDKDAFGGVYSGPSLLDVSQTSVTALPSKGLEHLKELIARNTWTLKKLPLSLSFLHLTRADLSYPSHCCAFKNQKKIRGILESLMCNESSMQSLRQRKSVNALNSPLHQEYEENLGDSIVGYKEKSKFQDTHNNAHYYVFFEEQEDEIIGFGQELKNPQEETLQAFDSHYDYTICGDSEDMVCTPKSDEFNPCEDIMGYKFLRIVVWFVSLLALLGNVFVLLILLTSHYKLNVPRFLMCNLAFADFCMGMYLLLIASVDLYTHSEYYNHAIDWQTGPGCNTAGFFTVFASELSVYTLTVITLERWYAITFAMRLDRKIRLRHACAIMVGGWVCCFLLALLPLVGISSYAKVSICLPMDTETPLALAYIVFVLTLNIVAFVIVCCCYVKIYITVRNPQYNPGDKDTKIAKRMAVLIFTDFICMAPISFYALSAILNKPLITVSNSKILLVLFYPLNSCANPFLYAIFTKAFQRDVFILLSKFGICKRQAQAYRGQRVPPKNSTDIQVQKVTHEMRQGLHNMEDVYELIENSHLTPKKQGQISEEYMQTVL
Summary of the method: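 TSHR-HEK293 cells were plated and held 18 h at 37C/5% CO2, then given compound plus Ro20-1724 and stimulated with TSH at 1.5 ng/mL final. After 30 min at room temperature, cAMP was detected with cAMP-d2/anti-cAMP-cryptate (1 h) by fluorescence.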

[2] = qHTS assay to identify small molecule agonists of the estrogen receptor alpha (ER-alpha) signaling pathway in the presence of an antagonist - cell viability counter screen (AID 1259386);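 note: series mostly up to about 92 µM; cells exposed to compounds for 22 h at 37 °C before the viability read; nearly all actives have a fitted effect of over 30% in size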
Summary of the method: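 In this counter screen, compound effects on VM7Luc4E2 viability were tested in the presence of the antagonist ICI-182,780 at 10.0nM final. Compounds were dosed at 15 concentrations, exposure lasted 22hr, and the CellTiter-Fluor signal was read.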

[3] = biological target: Progesterone receptor (Homo sapiens) (UniProt P06401); assay: qHTS assay to identify small molecule agonists of the progesterone receptor (PR) signaling pathway (AID 1346784; calls by dose curve; note: nearly all actives have a fitted effect of over 30% in size)
Sequence of Progesterone receptor (Homo sapiens) (P06401 whole entry, looked up): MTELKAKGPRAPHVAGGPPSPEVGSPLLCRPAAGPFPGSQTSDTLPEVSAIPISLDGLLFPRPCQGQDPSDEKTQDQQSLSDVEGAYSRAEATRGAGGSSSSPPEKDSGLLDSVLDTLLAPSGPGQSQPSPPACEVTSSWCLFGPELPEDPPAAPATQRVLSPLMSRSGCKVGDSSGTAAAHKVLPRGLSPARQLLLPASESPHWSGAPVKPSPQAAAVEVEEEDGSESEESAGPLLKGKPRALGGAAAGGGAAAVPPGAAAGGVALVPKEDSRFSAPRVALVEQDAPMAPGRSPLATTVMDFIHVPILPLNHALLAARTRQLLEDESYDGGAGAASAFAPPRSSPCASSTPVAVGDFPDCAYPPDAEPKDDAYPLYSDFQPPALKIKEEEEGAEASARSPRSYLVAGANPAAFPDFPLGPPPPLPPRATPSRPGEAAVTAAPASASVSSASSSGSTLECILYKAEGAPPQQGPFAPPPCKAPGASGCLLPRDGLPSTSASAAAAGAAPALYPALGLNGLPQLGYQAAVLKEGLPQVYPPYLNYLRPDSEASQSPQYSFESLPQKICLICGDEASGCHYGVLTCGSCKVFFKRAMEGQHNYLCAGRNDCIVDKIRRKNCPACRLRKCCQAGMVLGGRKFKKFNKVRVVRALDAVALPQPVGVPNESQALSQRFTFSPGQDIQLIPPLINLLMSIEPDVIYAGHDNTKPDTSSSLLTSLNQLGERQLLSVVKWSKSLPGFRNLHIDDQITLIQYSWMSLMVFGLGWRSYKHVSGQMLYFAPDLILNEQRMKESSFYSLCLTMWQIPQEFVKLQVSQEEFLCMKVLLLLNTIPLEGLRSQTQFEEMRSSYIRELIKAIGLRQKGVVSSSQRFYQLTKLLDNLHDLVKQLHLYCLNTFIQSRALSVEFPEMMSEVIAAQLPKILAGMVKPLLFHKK
Summary of the method: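 Fluorescence from LiveBLAzer B/G FRET substrate cleavage (2 hr, RT) reported PR activation in PR-UAS-bla HEK 293T cells treated 16 hr at 37C/5% CO2 with compounds; medium contained 2% charcoal-stripped FBS.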

[4] = biological target: Progesterone receptor (Homo sapiens) (UniProt P06401); assay: qHTS assay to identify small molecule antagonists of the progesterone receptor (PR) signaling pathway (AID 1346795; active = well fitted inhibition curve with a large enough effect in the signal ratio in the repeat runs, not every such curve was filed as active; the % refers to the signal ratio)
Summary of the method: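 Fluorescence intensity measured 2 hr after adding beta-lactamase FRET substrate to PR-UAS-bla HEK293T cells that had been co-treated 16 hr with compound and 1 nM R5020 (final concentration) in 2% charcoal-stripped FBS.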

[5] = qHTS assay to identify small molecule antagonists of the progesterone receptor (PR) signaling pathway - cell viability counter screen (AID 1346798); note: series mostly up to about 92 µM; nearly all actives have a fitted effect of over 50% in size
Summary of the method: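 CellTiter-Glo luminescence; PR-UAS-bla HEK293T, 3,000 cells/well; compound + R5020, 16 hr, 37C/5% CO2; 30 min RT before read.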

[6] = qHTS assay to identify small molecule agonists of the progesterone receptor (PR) signaling pathway - cell viability counter screen (AID 1346799; calls by dose curve; note: nearly all actives have a fitted effect of over 45% in size)
Summary of the method: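 In parallel with the beta-lactamase readout, cytotoxicity toward PR-UAS-bla HEK293T cells was measured by CellTiter-Glo luminescence following 16 hr compound incubation in 2% charcoal-stripped FBS medium.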

[7] = qHTS assay to identify small molecule agonists of the TGF-beta/Smad signaling pathway - cell viability counter screen (AID 1346829); note: top concentration of the series differs between compounds; nearly all actives have a fitted effect of over 45% in size
Summary of the method: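 Tox21 qHTS format: SBE-bla HEK 293T cells treated with DMSO-dissolved compounds for 5 hr; CellTiter-Glo luminescence after 30 min at room temperature.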

[8] = biological target: Thyrotropin-releasing hormone receptor (Homo sapiens) (UniProt P34981); assay: qHTS assay to identify small molecule antagonists of the thyrotropin-releasing hormone receptor (TRHR) signaling pathway (AID 1346877; active = well fitted inhibition curve with a large enough effect in the repeat runs, not every such curve was filed as active; note: series mostly up to about 51 µM)
Sequence of Thyrotropin-releasing hormone receptor (Homo sapiens) (P34981 whole entry, looked up): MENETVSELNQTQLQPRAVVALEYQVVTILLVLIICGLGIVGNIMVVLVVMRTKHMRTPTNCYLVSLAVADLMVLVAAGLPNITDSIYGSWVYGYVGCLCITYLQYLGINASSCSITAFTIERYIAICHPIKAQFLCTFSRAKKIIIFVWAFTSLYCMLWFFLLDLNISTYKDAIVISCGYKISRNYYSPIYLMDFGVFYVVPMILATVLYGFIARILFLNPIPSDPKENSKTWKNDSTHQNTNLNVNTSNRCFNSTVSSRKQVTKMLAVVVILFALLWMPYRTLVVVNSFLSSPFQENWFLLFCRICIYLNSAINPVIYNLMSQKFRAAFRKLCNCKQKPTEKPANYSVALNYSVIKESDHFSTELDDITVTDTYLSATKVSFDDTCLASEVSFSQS
Summary of the method: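 Kinetic fluorescence (3 min, 1 s resolution) following stimulation with TRH at 1 nM final; HEK293 cells bearing human TRHR; 5 min compound preincubation at RT; concentration-response over 15 points, triplicates.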

[9] = biological target: Thyrotropin-releasing hormone receptor (Homo sapiens) (UniProt P34981); assay: qHTS assay to identify small molecule agonists of the thyrotropin-releasing hormone receptor (TRHR) signaling pathway (AID 1346891; calls by dose curve;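 note: HEK293 cells expressing TRHR with calcium dye readout; series mostly up to about 58 µM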)
Summary of the method: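 Compounds were tested as agonists at 15 concentrations, in triplicate, on TRHR-Hek293 cells; calcium-sensitive dye fluorescence was recorded for 3 min following addition.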

[10] = Caspase-3/7 induction in HepG2 cells by small molecules, qHTS assay (AID 1346978); note: nearly all actives have a fitted effect of over 15% in size
Summary of the method: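 Wild-type HepG2 cells (2,000/well) were settled 5 h at 37 C, 5% CO2, then exposed to compounds in DMSO for 17 h. Caspase-3/7 activity was read by luminescence 30 min after adding Caspase-Glo 3/7 reagent at room temperature.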

[11] = Caspase-3/7 induction in CHO-K1 cells by small molecules, qHTS cell viability counter screen (AID 1346979); note: nearly all actives have a fitted effect of over 35% in size
Summary of the method: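 Viability readout by fluorescence (CellTiter-Fluor) on wild-type CHO-K1 cells exposed for 16hr at 37C and 5% CO2 to compounds delivered in DMSO; reagent incubated 1hr before reading.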

[12] = Caspase-3/7 induction in CHO-K1 cells by small molecules, qHTS assay (AID 1346980); note: nearly all actives have a fitted effect of over 15% in size
Summary of the method: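 Wild-type cells were seeded at 1,500 per well and settled 5 hr at 37 C, 5% CO2, then exposed to DMSO-dissolved compounds for 17 hr. Caspase-Glo 3/7 reagent was added, and luminescence was read after 30min at room temperature.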

[13] = Caspase-3/7 induction in HepG2 cells by small molecules, qHTS cell viability counter screen (AID 1346981); note: series mostly up to about 92 µM; nearly all actives have a fitted effect of over 30% in size
Summary of the method: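 In this quantitative HTS counter screen, compounds delivered in DMSO were left on unmodified HepG2 cells for 16 hr at 37 C. Viability was then determined fluorometrically with CellTiter-Fluor, in parallel with caspase-3/7 induction in the same wells.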

[14] = biological target: Nuclear receptor subfamily 1 group I member 2 (Homo sapiens) (UniProt O75469); assay: Human pregnane X receptor (PXR) small molecule agonists, qHTS assay (AID 1346982); note: nearly all actives have a fitted effect of over 35% in size
Sequence of Nuclear receptor subfamily 1 group I member 2 (Homo sapiens) (O75469 whole entry, looked up): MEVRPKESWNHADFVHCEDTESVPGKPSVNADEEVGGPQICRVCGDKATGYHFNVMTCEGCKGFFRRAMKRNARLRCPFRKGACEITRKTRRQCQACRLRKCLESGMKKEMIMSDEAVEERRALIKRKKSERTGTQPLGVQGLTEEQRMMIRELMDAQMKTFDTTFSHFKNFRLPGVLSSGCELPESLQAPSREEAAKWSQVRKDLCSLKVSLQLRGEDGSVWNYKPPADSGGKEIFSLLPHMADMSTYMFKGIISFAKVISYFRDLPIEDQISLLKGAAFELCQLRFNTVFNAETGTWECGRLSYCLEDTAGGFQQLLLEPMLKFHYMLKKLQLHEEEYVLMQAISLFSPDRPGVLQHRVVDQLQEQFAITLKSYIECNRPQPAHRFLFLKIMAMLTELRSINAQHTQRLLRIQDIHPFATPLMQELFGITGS
Summary of the method: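 Reporter HepG2 cells expressing PXR-Luc are cultured in charcoal-stripped FBS (5%), treated with compounds for 24 hr at 37 C, and assayed by ONE-Glo luminescence after 30 min at room temperature.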

[15] = biological target: Cytochrome P450 2D6 (Homo sapiens) (UniProt P10635); assay: Cytochrome P450 Family 2 Subfamily D Member 6 (CYP2D6) small molecule antagonists: luciferase reporter qHTS assay (AID 1671196); note: nearly all actives have a fitted effect of over 50% in size; note: potency is the fitted concentration of half-maximal effect; for activity change, negative = inhibition: series mostly up to about 120 µM
Sequence of Cytochrome P450 2D6 (Homo sapiens) (P10635 whole entry, looked up): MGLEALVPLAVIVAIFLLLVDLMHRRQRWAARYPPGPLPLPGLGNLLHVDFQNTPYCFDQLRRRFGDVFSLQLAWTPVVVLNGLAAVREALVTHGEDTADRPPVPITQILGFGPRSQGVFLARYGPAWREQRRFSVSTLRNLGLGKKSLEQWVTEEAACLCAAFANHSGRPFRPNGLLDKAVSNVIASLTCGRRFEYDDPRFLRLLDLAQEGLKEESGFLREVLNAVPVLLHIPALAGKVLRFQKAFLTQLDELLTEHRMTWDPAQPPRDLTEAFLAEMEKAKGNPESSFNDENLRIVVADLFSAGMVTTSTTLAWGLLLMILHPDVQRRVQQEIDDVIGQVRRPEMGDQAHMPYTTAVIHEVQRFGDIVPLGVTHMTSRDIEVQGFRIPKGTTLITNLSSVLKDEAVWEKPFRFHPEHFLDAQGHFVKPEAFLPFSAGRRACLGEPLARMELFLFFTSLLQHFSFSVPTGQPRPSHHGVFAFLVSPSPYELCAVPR
Summary of the method: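 Test chemicals meet CYP2D6 plus proluciferin substrate (10 min, RT); NADPH regenerating solution then drives turnover for 1 h. Detection reagent halts the reaction; luminescence measured after 20 min.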

[16] = qHTS assay to identify small molecule agonists of the TGF-beta/Smad signaling pathway (AID 1346859; active = well fitted activation curve with a large enough effect in the signal ratio in the repeat runs, not every such curve was filed as active; the % refers to the signal ratio; note: series mostly up to about 77 µM)
Summary of the method: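 After overnight seeding, SBE-bla HEK 293T cells are dosed with compounds in DMSO and kept 5 hr at 37 C, 5% CO2. LiveBLAzer-type FRET substrate is then applied for 2 hr at room temperature.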

[17] = Human pregnane X receptor (PXR) small molecule agonists, qHTS cell viability counter screen (AID 1346977); note: nearly all actives have a fitted effect of over 50% in size
Summary of the method: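 Viability counter screen: CellTiter-Fluor signal in PXR-Luc HepG2 cells, 24hr compound exposure, 37C, 5% CO2.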

[18] = qHTS assay to identify small molecule antagonists of the TGF-beta/Smad signaling pathway - cell viability counter screen (AID 1346824); note: nearly all actives have a fitted effect of over 50% in size
Summary of the method: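 SBE-bla HEK 293T cells were plated overnight at 37 C, then given compounds in DMSO plus TGF-beta1 (added as 0.25 ng/mL solution) for 5 hr. After the bla read, CellTiter-Glo was added to the same wells and luminescence read after 30 min at room temperature.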

[19] = biological target: Nuclear receptor subfamily 1 group I member 2 (Rattus norvegicus) (UniProt Q9R1A7); assay: Rat pregnane X receptor (rPXR) activation by small molecules, qHTS assay (AID 1346983); settings: rPXR luciferase reporter cells, One-Glo luminescence, 24 h; max activation: hits give high values; note: nearly all actives have a fitted effect of over 20% in size
Sequence of Nuclear receptor subfamily 1 group I member 2 (Rattus norvegicus) (Q9R1A7 whole entry, looked up): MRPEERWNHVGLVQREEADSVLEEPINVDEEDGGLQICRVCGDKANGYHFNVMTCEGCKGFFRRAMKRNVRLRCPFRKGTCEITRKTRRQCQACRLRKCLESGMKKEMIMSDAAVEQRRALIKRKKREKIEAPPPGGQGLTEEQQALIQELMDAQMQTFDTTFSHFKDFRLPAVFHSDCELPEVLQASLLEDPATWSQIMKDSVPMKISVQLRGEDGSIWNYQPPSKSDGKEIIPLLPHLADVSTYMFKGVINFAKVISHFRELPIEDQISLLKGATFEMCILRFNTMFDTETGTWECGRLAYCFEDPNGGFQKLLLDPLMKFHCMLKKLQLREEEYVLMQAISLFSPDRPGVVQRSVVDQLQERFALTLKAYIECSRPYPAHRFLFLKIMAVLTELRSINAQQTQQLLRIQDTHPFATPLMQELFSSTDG
Summary of the method: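 Cell-based rPXR luciferase reporter assay, 2,000 cells per well, rested 5hr at 37 C before compound addition in DMSO, then 24 hr at 37 C. One-Glo reagent was added and luminescence read after 30 min at room temperature.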

[20] = biological target: Nuclear receptor subfamily 1 group I member 2 (Homo sapiens) (UniProt O75469); assay: Human pregnane X receptor (PXR) activation by small molecules, qHTS assay (AID 1346985); note: nearly all actives have a fitted effect of over 40% in size
Summary of the method: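 DPX-2 cells (HepG2 co-transfected with a PXR response element and a CYP3A4-promoter luciferase construct) were seeded at 2,000 per well, rested 5 hr at 37C, then exposed to DMSO-dissolved compounds for 24 hr. Activation was read as luciferase luminescence.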
% is set by controls: 0 for no effect and ±100 for the full control effect.

CCC1=C(C)CN(C(=O)NCCc2ccc(S(=O)(=O)NC(=O)NC3CCC(C)CC3)cc2)C1=O (stereo not given)
inactive: Potency [1] | Potency [2] | Potency [3] | Potency [4] | Potency [5] | Potency [6] | outcome [7] | outcome [8] | outcome [9] | Potency [10] | Potency [11] | Potency [12] | Potency [13] | Potency [14] | Potency [15]

O=[N+]([O-])c1ccccc1CCO
inactive: Potency [1] | Potency [2] | Potency [3] | Potency [4] | Potency [5] | Potency [6] | outcome [7] | outcome [16] | outcome [8] | outcome [9] | Potency [17] | Potency [10] | Potency [11] | Potency [12] | Potency [13] | Potency [14] | Potency [15]

CCCOC(C)=O
inactive: Potency [1] | Potency [2] | Potency [3] | Potency [4] | Potency [5] | Potency [6] | outcome [7] | outcome [16] | outcome [8] | outcome [9] | Potency [17] | Potency [10] | Potency [11] | Potency [12] | Potency [13] | Potency [14] | Potency [15]

CCCCCCCCCCCCCCCCC(=O)O
inactive: Potency [1] | Potency [2] | Potency [3] | Potency [4] | Potency [5] | Potency [6] | outcome [7] | outcome [16] | outcome [8] | outcome [9] | Potency [17] | Potency [10] | Potency [11] | Potency [12] | Potency [13] | Potency [14]

CC(=O)Nc1ccn(C2COC(COC(=O)c3ccccc3)O2)c(=O)n1 (stereo not given)
inactive: Potency [1] | Potency [2] | Potency [3] | Potency [4] | Potency [5] | Potency [6] | outcome [18] | outcome [7] | outcome [8] | outcome [9] | Potency [17] | Potency [10] | Potency [11] | Potency [12] | Potency [13] | Potency [14] | Potency [15]

O=C(O)c1ccc2c(c1)nc(C(=O)NC1CCN(C3CC3)CC1)n2Cc1cc(-c2ccc(Cl)s2)on1
inactive: activity change, negative = inhibition [1] 2.44% [at 19 µM] | activity change, negative = cytotoxicity [2] 7.53% [at 19 µM] | activation [3] 1.53% [at 19 µM] | activity change, negative = inhibition [4] -15.4% [at 18.9 µM] | activity change, negative = cytotoxicity [5] -14.4% [at 18.9 µM] | activity change, negative = cytotoxicity [6] -20.4% [at 19 µM] | viability change, negative = cytotoxic [18] 0.205% [at 15.8 µM] | activity change, negative = cytotoxicity [7] 20.2% [at 15.8 µM] | activity, negative = inhibition [8] 0.0336% [at 10.5 µM] | activation [9] 2.01% [at 11.8 µM] | activity change, negative = cytotoxicity [17] 17.8% [at 19 µM] | caspase activation [10] -0.956% [at 19 µM] | caspase-3/7 activation [12] 9.35% [at 19 µM] | activity change, negative = cytotoxicity [13] 3.23% [at 19 µM] | activity change, negative = inhibition [15] -3.64% [at 23.6 µM]

N#CCCCC(C#N)CCC#N (stereo not given)
inactive: Potency [1] | Potency [2] | Potency [3] | Potency [4] | Potency [5] | Potency [6] | outcome [7] | outcome [16] | Potency [10] | Potency [11] | Potency [12] | Potency [13] | Potency [14] | Potency [15]

COC(=O)c1cc(Cl)ccc1[N+](=O)[O-]
inactive: Potency [1] | Potency [2] | Potency [3] | Potency [4] | Potency [5] | Potency [6] | outcome [7] | outcome [16] | outcome [8] | outcome [9] | Potency [17] | Potency [10] | Potency [11] | Potency [12]

Clc1nc2ccccc2nc1Cl
active: Potency [15] 64 µM
inactive: Potency [1] | Potency [2] | Potency [3] | Potency [4] | Potency [5] | Potency [6] | outcome [7] | outcome [16] | outcome [8] | outcome [9] | Potency [17] | Potency [10] | Potency [11] | Potency [12] | Potency [13]

CCOC(OCC)OCC
inactive: Potency [1] | Potency [2] | Potency [3] | Potency [4] | Potency [5] | Potency [6] | outcome [18] | outcome [7] | outcome [16] | Potency [10] | Potency [11] | Potency [12] | Potency [13] | Potency [14] | Potency [15]

C=CC(=O)OCCCCCCCCCC
inactive: Potency [1] | Potency [2] | Potency [3] | Potency [4] | Potency [5] | Potency [6] | outcome [7] | outcome [16] | outcome [8] | outcome [9] | Potency [17] | Potency [10] | Potency [11] | Potency [12] | Potency [13] | Potency [14] | Potency [15]

CCCCCCCCCCCCCCCCN
inactive: Potency [1] | Potency [2] | Potency [3] | Potency [4] | outcome [18] | outcome [7] | outcome [16] | outcome [8] | outcome [9] | Potency [10] | Potency [11] | Potency [12] | Potency [13] | max activation [19] -4.68% | Potency [20]

Cc1cc(C)c(C)c(O)c1
inactive: Potency [1] | Potency [2] | Potency [3] | Potency [5] | Potency [6] | outcome [18] | outcome [7] | outcome [16] | outcome [8] | outcome [9] | Potency [17] | Potency [10] | Potency [11] | Potency [12] | Potency [13] | Potency [14] | Potency [15]
